Screens (PubChem BioAssay)
TDP1 block – TDP1 (human) enzyme inhibition; Q9NUW8; Potency, µM (top dose mostly 130 µM), inactives show at the highest dose activity change, negative = inhibition, usual class: inhibitors; recombinant TDP1, AlphaScreen DNA substrate cleavage; 350,000 compounds, 0.28% hits; note: % is set by controls: 0 for no effect and ±100 for the full control effect; nearly all actives have a fitted effect of over 40% in size
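AlphaScreen read-out: signal falls as enzyme removes the 3' tyrosine-FITC from a 5'-biotinylated DNA oligo (15 nM, 5 min, RT). Enzyme was E. coli-made recombinant Tdp1 at 1 nM, exposed to compound for 15 min beforehand; beads 10 ug/ml, 10 min.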
TDP1 cell noCPT – qHTS for Inhibitors of human tyrosyl-DNA phosphodiesterase 1 (TDP1): qHTS in cells in absence of CPT. Potency, µM (top dose mostly 46.2 µM), for the others: top-dose activity change, negative = growth inhibition, hits mostly inhibitors. 420,000 compounds, 15% hits. DT40 Tdp1-/- hTDP1 cells, no CPT, ATP luminescence, 48 h; note: % is set by controls: 0 for no effect and ±100 for the full control effect; nearly all actives have a fitted effect of over 55% in size
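No-CPT arm: Tdp1-/-;hTDP1 DT40 cells (400/well) plus compounds, incubated ≥48 hr at 37 °C. Readout CellTiter-Glo luminescence.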
DT40 TDP1 CPT – DT40-hTDP1 cell growth loss with CPT; 420,000 compounds, 12% hits; Potency, µM (highest dose often 46.2 µM), inactives show at the top dose activity change, negative = growth inhibition, most hits filed as inhibitors; chicken DT40 Tdp1-/-;hTDP1 cells + 20 nM CPT, ATP luminescence, 48 h; note: % is set by controls: 0 for no effect and ±100 for the full control effect; nearly all actives have a fitted effect of over 55% in size
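Chicken DT40 Tdp1-/- cells stably complemented with human TDP1 were seeded at 400 cells/well in medium containing 20 nM camptothecin, exposed to pin-transferred compounds, and grown at 37 °C for at least 48 hr. Viability was read as ATP luminescence.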
ClpP mod – qHTS Assay for Activators of ClpP. 340,000 compounds, 1.9% hits. purified B. subtilis ClpP, FRET peptide cleavage, 20 min. Potency, µM (titrated, usually from 57.5 µM), for the others: at the top dose activity change, negative = active. ATP-dependent Clp protease proteolytic subunit (Bacillus subtilis (strain 168)), P80244; active = well fitted falling curve with a large enough effect; inconclusive = small, poorly fitted or top-dose-only effect; inactive = no such curve, though single readings can be large or run the other way; note: the source files actives as falling curves though it sought activators and does not explain the sign; nearly all actives have a fitted effect of over 65% in size
Target sequence (P80244 whole entry, looked up): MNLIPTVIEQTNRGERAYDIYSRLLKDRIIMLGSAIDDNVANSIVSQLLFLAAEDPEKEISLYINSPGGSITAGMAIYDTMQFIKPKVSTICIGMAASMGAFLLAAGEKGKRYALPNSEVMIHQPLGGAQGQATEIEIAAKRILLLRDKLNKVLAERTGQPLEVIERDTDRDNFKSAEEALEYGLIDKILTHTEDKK
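Buffer: 100 mM Tris/HCl pH8, 100 mM KCl, 0.05% low protease BSA, 2.5% glycerol, 0.01% Tween-20. ClpP 10 microg/mL final; 20 min RT; delta FRET normalized to ADEP and DMSO controls.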
The depositor's hits bear a star; ? = inconclusive; . = not tested or not shown; ! = not confirmed by another sample; [ ] = dose if it differs, or a comment. Sampled rows, rich in hits. Any-hit rate of the full collection: about 17%. Unless noted, calls come from the whole dose curve; as a rule, active = well fitted curve in the direction sought with a large enough effect; inconclusive = small, poorly fitted or top-dose-only effect, or another doubt; inactive = no such curve, though single readings can be large; an effect the other way counts as inactive or inconclusive. Potency is the fitted concentration of half-maximal effect.

SMILES	TDP1 block	TDP1 cell noCPT	DT40 TDP1 CPT	ClpP mod
COc1ccccc1CCNC(=O)Cc1c(C)c2cc3c(C)coc3cc2oc1=O	9%	?	?	5%
Nc1nc(Cl)nc2c1ncn2C1CCC(CO)O1 (centres undefined)	.	1.5µM*	1µM*	2%
Cc1nn(C)c(C(=O)Sc2cccc(Cl)c2)c1[N+](=O)[O-]	.	2.9µM*	4.6µM*	.
COc1ccc(OC)c(C2(O)CSC(=Nc3cccnc3)N2Cc2ccco2)c1 (centres undefined)	5%	18µM*	15µM*	-20%
COCCCNC(=O)C(C#N)c1nc2ccccc2nc1N1CCN(Cc2ccccc2)CC1 (centres undefined)	-2%	?	23µM*	0%
CCc1ccccc1Nc1nn2c(=O)c3ccc(C(=O)NCc4ccc(C)cc4)cc3nc2s1	0%	8.2µM*	?	4%
CCOc1ccc(C(=O)Nc2ccc(S(=O)(=O)N3C[C@@H]4C[C@@H](C3)c3cccc(=O)n3C4)cc2)cc1	1%	12µM*	21µM*	-17%
Cc1ccc(-c2nc(SC(C)C(=O)c3c(N)n(C)c(=O)n(C)c3=O)n[nH]2)cc1 (centres undefined)	4%	23µM*	?	-18%
Cn1c(NCc2ccco2)nc2c1c(=O)n(Cc1ccc(Br)cc1)c(=O)n2C	4%	?	?	0%
O=C1CCCC2=C1C(c1ccccc1)CC(=O)N2c1ccc(F)cc1F (centres undefined)	1%	-19%	-4%	2%
COC(=O)NC1C=CCCC1C(C)=O (centres undefined)	4%	.	.	.
Cc1cccc(NC(=S)NC2CC3CCCC(C2)N3Cc2cccs2)c1 (centres undefined)	1%	23µM*	23µM*	-1%
COc1ccc(CCNC(=O)CCCN2C(=O)C(c3ccccc3)Oc3cccnc32)cc1OC (centres undefined)	1%	-29%	?	-4%
CC(C)C(=O)Nc1ccc(Nc2ccccc2)cc1	3%	10µM*	12µM*	-1%
Cc1cccc(S(=O)(=O)c2cn(C)c3cc(N4CCN(c5ccccc5)CC4)c(F)cc3c2=O)c1	0%	-15%	4%	-5%
O=C(NCc1ccccc1F)C1CCCN(S(=O)(=O)N2CCOCC2)C1 (centres undefined)	3%	17%	4%	-1%
C[C@H](CO)N1C[C@H](C)[C@@H](CN(C)C(=O)Nc2cccc(F)c2)Oc2ncc(Br)cc2C1=O	.	-15%	-12%	1%
O=C(CN1CCN(c2ccccc2O)CC1)Nc1ccc([N+](=O)[O-])cc1Br	6%	23µM*	?	2%
CCCc1cnc2c(c1SCC(=O)N1CCC(C)CC1)c(=O)n(C)c(=O)n2C	-5%	21µM*	16µM*	0%
Cc1c(Cl)cccc1NC(=O)NCc1c(-n2cccc2)sc2c1CCCC2	11%	-7%	-9%	1%
CC(=O)NCc1ccc(C(=O)O)cc1	-4%	15%	0%	-1%
COCCCNC(=O)CSc1nc2c(sc3ccccc32)c(=O)n1CCc1ccc(OC)c(OC)c1	4%	5.2µM*	?	-2%
Cc1cccc(C(=O)Nc2ccc(O)cc2)c1	-2%	?	-21%	0%
O=C(NCc1ccc(F)cc1)c1cc(C2CCCCN2S(=O)(=O)c2cccc3cccnc23)on1 (centres undefined)	.	?	?	-3%
O=C(Nc1ccc(S(=O)(=O)N2CCCCC2)cc1)c1ccc(CN2CCOCC2)cc1	7%	23µM*	18µM*	-2%
SMILES	TDP1 block	TDP1 cell noCPT	DT40 TDP1 CPT	ClpP mod
C[C@@H]1CCCCO[C@@H](CN(C)S(=O)(=O)c2ccccc2)[C@@H](C)CN([C@H](C)CO)C(=O)c2cc(NS(=O)(=O)c3ccc(F)cc3)ccc2O1	.	21µM*	?	1%
COc1ccccc1OCCC(=O)Nc1cccc(S(=O)(=O)N2CCOCC2)c1	-2%	-7%	-24%	2%
CCOC(=O)C(Sc1ncnc2c1sc1nc(N3CCOCC3)c3c(c12)CCCC3)c1ccccc1 (centres undefined)	0%	.	.	.
COC(=O)[C@]12CCCCC=C1N(Cc1ccc(Cl)cc1Cl)C(=O)[C@H](CC(=O)N1CCSCC1)C2	.	16µM*	?	0%
Cc1ccc(NC(=S)N(CCN(C)C)Cc2cc3cc(C)cc(C)c3[nH]c2=O)cc1	5%	4.6µM*	?	-6%
CCOc1cc(CN2CCN(S(=O)(=O)Cc3ccccc3)CC2)ccc1OC	-4%	23µM*	-19%	.
CCCCNc1c(-c2ccc(OC)c(SC(C)CC)c2)nc2ccc(C)cn12 (centres undefined)	5%	18µM*	18µM*	4%
COc1cc(-c2nc(-c3ccc4c(c3)-c3ccccc3S4(=O)=O)c(-c3ccccc3)[nH]2)cc(OC)c1O	8%	16µM*	6.5µM*	0%
CCOc1cc(N2CCOCC2)c(OCC)cc1NC(=O)COC(=O)c1c(C)noc1C	.	?	?	0%
N#Cc1c(Nc2ccccc2)sc(C(=O)c2ccc(F)cc2)c1N	-2%	?	-22%	-1%
O=C(NCCc1csc2nc(-c3cccc(F)c3)nn12)c1ccc(Br)o1	2%	?	?	0%
COc1ccc(N(CC(=O)N2CCN(c3ccc(F)cc3)CC2)S(=O)(=O)c2c(C)noc2C)cc1	6%	?	26µM*	-1%
COc1cc(C2=NOC(C(=O)NCc3ccco3)C2)cc(OC)c1OC (centres undefined)	0%	3.3µM*	4.1µM*	-3%
COc1cccc(Nc2ncnc3ccc(Br)cc23)c1	.	21µM*	?	-1%
CC1=C(/C=C/C(C)=C/C=C/C(C)=C\C(=O)O)C(C)(C)CCC1	10%[56.1 µM]	23µM*!	?	-4%
O=S(=O)(c1ccccc1)N1N=C(c2ccc(O)cc2)CC1c1ccco1 (centres undefined)	6%	7.3µM*	8.2µM*	-1%
COc1ccc(-n2c(C)nc3c(cnn3-c3ccc(Cl)cc3)c2=O)cc1	4%	?	?	0%
CCC1CN(C(=O)C2CCN(S(=O)(=O)c3c(C)noc3/C=C/c3ccccc3F)CC2)c2cc(Cl)ccc2O1 (centres undefined)	5%	-23%	-1%	4%
Cc1ccc(N(C(=O)c2ccccn2)C2(C(=O)NC3CCCC3)CCCCC2)cc1	4%	1.6µM*	0.52µM*	0%
CCc1ccc(-c2nn(CC(=O)NC3CCCCC3)c3c2cnc2ccc(OC)cc23)cc1	5%	5.8µM*	5.8µM*	-17%
CC(=O)NC1CC2CCCC(C1)N2C(=O)Nc1ccccc1C (centres undefined)	.	-5%	5%	-2%
CC(C)(C)NCCC(O)c1cc(C(F)(F)F)nc2c(C(F)(F)F)cccc12 (centres undefined)	.	16µM*	21µM*	2%
CCCN1C(=O)c2oc3cc(C)cc(C)c3c(=O)c2C1c1ccc(F)cc1 (centres undefined)	0%	-4%	5%	-4%
